In PubChem BioAssay one finds composite z-score and z-score data, which are given here for 16 compounds.

Active and inactive are the calls of the source.

Experiment [1] in a line: binders of probe aFSTL3 on microarray, primary screen, stem cell growth factor project, biochemical, small-molecule microarray, fluorescence 635/667 (AID 1064).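 Further: measures binding of the biotinylated anti-FSTL3 antibody to printed compounds.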 Particulars: higher = more signal.
Experiment [2] in a line: binders from COS7 lysate, DM2A8 probe, primary screen, torsin A project, cell lysate, small-molecule microarray, fluorescence 635/667 (AID 1065). Particulars: higher = more signal, COS7 lysate expressing mutant human TOR1A.
Experiment [3] in a line: binders of probe aFGF2 on microarray, primary screen, stem cell growth factor project, biochemical, small-molecule microarray, fluorescence 635/667 (AID 1067).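 Further: measures binding of biotinylated aFGF2 protein to printed compounds on slides; z-score merges feature fluorescence and signal-to-noise across triplicate slides.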 Particulars: higher = more signal.
Experiment [4] is described as follows: binders of probe aFGF10 on microarray, primary screen, stem cell growth factor project, biochemical, small-molecule microarray, fluorescence 635/667 (AID 1071).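 Further: score merges 667 nm spot intensity and signal to noise from triplicate slides.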 Particulars: higher = more signal.
Experiment [5] deals with Neurogenic locus notch homolog protein 2 (Homo sapiens) (UniProt Q04721). The experiment in a line: Notch2 binders on small-molecule microarrays, primary screen, biochemical, small-molecule microarray, 635 nm fluorescence, stem cell growth factors (AID 1073). Particulars: Notch2 binding, higher = more signal.
Neurogenic locus notch homolog protein 2 (Homo sapiens), sequence (Q04721 whole entry, looked up, canonical isoform): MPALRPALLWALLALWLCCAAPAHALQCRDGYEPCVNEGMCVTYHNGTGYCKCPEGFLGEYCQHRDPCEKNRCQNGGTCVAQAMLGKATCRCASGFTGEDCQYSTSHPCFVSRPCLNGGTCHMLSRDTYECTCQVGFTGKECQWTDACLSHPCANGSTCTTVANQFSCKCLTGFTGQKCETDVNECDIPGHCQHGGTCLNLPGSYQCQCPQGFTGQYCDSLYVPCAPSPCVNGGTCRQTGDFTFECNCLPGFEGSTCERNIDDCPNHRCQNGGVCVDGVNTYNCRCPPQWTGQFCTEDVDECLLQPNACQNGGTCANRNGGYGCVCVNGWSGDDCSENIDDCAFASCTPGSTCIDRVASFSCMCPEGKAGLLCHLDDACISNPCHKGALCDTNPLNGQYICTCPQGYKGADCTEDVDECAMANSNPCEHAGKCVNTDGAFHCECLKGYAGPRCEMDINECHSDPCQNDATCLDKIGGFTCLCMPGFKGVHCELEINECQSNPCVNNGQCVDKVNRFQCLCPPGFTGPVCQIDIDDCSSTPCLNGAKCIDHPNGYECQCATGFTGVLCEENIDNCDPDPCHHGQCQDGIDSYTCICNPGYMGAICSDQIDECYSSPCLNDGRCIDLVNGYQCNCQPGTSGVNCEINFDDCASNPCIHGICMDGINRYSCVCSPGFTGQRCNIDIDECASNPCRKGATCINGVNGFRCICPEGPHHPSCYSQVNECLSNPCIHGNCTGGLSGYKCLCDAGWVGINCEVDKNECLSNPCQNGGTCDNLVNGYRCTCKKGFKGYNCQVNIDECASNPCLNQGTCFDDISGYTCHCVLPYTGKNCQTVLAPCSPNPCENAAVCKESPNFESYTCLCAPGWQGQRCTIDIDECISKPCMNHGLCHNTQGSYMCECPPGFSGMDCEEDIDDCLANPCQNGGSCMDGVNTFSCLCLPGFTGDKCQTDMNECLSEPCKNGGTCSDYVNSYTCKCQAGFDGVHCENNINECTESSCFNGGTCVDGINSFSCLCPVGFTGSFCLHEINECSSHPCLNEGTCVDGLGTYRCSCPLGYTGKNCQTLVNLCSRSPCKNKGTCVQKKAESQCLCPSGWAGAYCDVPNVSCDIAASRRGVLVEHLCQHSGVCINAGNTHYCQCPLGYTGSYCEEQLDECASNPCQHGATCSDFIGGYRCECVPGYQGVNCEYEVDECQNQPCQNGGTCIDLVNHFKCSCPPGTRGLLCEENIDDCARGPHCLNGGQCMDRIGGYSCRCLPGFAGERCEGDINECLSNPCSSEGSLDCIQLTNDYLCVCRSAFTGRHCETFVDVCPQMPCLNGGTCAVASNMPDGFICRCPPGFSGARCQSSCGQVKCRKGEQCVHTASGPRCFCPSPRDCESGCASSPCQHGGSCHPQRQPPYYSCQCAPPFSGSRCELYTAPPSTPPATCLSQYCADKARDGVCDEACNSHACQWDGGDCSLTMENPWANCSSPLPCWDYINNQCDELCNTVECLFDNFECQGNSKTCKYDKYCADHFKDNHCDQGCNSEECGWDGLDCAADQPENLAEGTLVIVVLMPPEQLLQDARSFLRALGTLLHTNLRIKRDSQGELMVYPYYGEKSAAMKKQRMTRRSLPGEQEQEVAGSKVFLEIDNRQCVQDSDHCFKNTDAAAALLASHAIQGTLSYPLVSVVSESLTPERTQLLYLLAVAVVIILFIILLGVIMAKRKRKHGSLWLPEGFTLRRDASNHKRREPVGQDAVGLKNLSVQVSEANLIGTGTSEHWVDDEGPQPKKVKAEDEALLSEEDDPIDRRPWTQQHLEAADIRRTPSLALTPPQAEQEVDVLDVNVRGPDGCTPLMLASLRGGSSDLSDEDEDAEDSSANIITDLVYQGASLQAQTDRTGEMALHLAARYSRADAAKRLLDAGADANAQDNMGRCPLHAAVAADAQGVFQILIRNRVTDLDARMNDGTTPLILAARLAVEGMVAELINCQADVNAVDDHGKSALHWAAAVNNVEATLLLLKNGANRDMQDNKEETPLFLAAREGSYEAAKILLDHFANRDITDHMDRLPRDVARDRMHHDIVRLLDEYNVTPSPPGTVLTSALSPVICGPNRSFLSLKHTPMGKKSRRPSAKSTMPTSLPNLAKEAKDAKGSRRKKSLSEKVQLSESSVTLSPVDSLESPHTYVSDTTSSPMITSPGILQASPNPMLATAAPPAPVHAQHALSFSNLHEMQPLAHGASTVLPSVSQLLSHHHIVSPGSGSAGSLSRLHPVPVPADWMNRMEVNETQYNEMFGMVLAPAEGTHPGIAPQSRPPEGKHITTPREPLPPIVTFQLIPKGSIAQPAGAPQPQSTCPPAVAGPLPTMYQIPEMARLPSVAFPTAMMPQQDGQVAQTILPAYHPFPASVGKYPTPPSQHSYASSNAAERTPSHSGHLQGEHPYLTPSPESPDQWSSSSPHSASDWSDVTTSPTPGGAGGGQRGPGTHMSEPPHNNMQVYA
Experiment [6] deals with Pro-neuregulin-1, membrane-bound isoform (Homo sapiens) (UniProt Q02297). The experiment in a line: NRG1 binders on small-molecule microarrays, primary screen, psychiatric disease protein project, biochemical, small-molecule microarray, fluorescence 635/667 (AID 1075).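 Further: score combines 667 nm spot fluorescence with signal to noise.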 Particulars: NRG1 binding, 635 nm fluorescence, higher = more signal.
Pro-neuregulin-1, membrane-bound isoform (Homo sapiens), sequence (Q02297 whole entry, looked up, the tested form may be a part, canonical isoform): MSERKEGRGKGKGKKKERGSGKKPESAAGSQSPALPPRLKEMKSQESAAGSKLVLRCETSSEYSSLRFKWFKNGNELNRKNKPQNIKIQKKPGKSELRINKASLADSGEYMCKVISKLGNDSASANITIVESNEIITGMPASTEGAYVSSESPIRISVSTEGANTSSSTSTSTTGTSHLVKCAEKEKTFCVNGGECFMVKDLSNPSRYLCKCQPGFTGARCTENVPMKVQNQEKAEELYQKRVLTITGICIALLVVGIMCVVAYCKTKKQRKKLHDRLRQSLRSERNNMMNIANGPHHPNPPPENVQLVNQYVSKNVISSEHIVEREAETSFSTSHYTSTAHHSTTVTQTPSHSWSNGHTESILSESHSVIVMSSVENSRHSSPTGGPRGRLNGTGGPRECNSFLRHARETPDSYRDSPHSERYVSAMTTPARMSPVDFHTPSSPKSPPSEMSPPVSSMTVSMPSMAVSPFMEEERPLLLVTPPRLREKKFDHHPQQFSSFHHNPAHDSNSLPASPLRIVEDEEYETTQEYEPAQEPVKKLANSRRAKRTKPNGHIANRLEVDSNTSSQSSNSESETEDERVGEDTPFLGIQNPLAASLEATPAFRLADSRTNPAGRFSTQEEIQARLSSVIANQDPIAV
In experiment [7] the test system is Neuregulin-1 EGF-like domain. The experiment in a line: binders of neuregulin-1 EGF-like domain, primary screen, biochemical, small-molecule microarray, 635 nm fluorescence (AID 1081).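 Further: binding of the protein to compounds printed on small-molecule microarray slides.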 Particulars: small-molecule microarray binding, higher = more signal.
The nature of experiment [8]: FRG1 promoter luciferase signal modulators, primary screen, FRG1 inhibition for FSHD, cell-based, C2C12 myotubes, firefly/Renilla luciferase, luminescence (AID 1084). Particulars: higher = more signal, called active from +8 up or from −8 down.
The nature of experiment [9]: binders of probe aFST on microarray, primary screen, stem cell growth factor project, biochemical, small-molecule microarray, fluorescence 635/667 (AID 1086).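 Further: score merges 667 nm fluorescence with signal-to-noise of each printed compound spot.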 Particulars: higher = more signal.
The nature of experiment [10]: binders of probe aHhip on microarray, primary screen, stem cell growth factor project, biochemical, small-molecule microarray, fluorescence 635/667 (AID 1087).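 Further: score merges spot fluorescence at 667nm with spot signal to noise ratio.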 Particulars: higher = more signal.

Take `CC(C)C[C@@H]1NC(=O)[C@@H]2C[C@H](C(=O)NCCCC[N+](C)(C)C)[C@H](c3ccc(O)cc3)N2C1=O`: the composite z-score in experiment [1] is -0.358; in [2] it was 1.4; in [3] it was -0.116; in experiment [4], 0.639; in experiment [5] it was 0.113; in experiment [6], 1.54. Also, the composite z-score in experiment [7] was determined as 1.32; in experiment [9] it was 0.221; in experiment [10] it was 0.319. Also, the z-score in experiment [8] is 0.53 (inactive).

In the case of `COCCOC(=O)N1C(=O)[C@@]2(c3cc(C#CC4=CCCCC4)ccc31)[C@H](C(=O)N1CCc3cc(OC)c(OC)cc3C1)[C@H]1C(=O)O[C@H](c3ccccc3)[C@H](c3ccccc3)N1[C@@H]2c1ccc(O)cc1`, the composite z-score in experiment [1] was -0.0908; in experiment [2], 0.271; in experiment [3], 0.0216; in experiment [4], 1.15; in experiment [5] it was 1.5; in experiment [6] it was 1.79. In addition, the figures for the composite z-score in experiment [7], in experiment [9] and in experiment [10] were 1.25, 0.153 and 0.0515, respectively. Further, the z-score in [8] is -0.514 (inactive).

`CCOC(=O)C1=C(C(=O)OCC)N(S(=O)(=O)CC[Si](C)(C)C)[C@H](c2ccccc2)CC1`: the composite z-score in [1] was 0.208; in experiment [2], 0.0516; in experiment [3] it was -0.0066; in [4], 0.2; in experiment [5] it was 1.53; in [6] it was -0.0059. Further, the composite z-score was 0.884 in experiment [7], 0.917 in [9] and 0.0623 in [10]. Moreover, the z-score in [8] was -2.55 (inactive).

`COc1ccc(C#Cc2ccc3c(c2)[C@]2(C(=O)N3)[C@H](C(=O)Nc3nc4ccccc4s3)[C@H]3C(=O)O[C@H](c4ccccc4)[C@H](c4ccccc4)N3[C@@H]2c2ccc(OCCO)cc2)cc1`: the composite z-score in experiment [1] was -0.113; in [2] it was 1.45; in [3], 0.0015; in experiment [4], 0.977; in experiment [5] it was 1.5; in experiment [6], 1.31. Besides, the figures for the composite z-score in [7], in experiment [9] and in [10] were 1.08, 0.349 and -0.216, respectively. Also, the z-score in [8] is 4.94 (inactive).

In the case of `CN(C)CCCNC(=O)[C@@H]1c2ccccc2C(=O)N(C2Cc3ccccc3C2)[C@H]1c1ccc(CO)cc1`, the composite z-score was 0.158 in [1]; 0.345 in [2]; -0.0566 in [3]; -0.273 in [4]; 0.175 in experiment [5]; 0.618 in experiment [6]. Besides, the results for the composite z-score in experiment [7], in [9] and in experiment [10] were 0.849, 0.178 and -0.151, respectively. In addition, the z-score in experiment [8] was -1.3 (inactive).

In the case of `COc1ccc(C(O)C2C=CC3C(=O)N(C)C(=O)C3N2Nc2ccc([N+](=O)[O-])cc2[N+](=O)[O-])cc1OCc1ccccc1` (stereo not given), the composite z-score is -0.0125 in experiment [1]; 0.216 in experiment [2]; 0.258 in experiment [3]; 0.975 in experiment [4]; 1.6 in experiment [5]; 0.875 in experiment [6]. Further, the composite z-score in [7] was 1.27; in [9], 1.04; in experiment [10], -0.0296. In experiment [8], the z-score was 0.37 (inactive).

For `C=CCC(OC(C)=O)[C@@H]1[C@@H](N(Cc2ccc(-c3ccccc3)cc2)C(=O)c2ccc(-c3ccccc3)cc2)c2cc(OCCCO)ccc2N1C(=O)c1ccc2ccccc2n1` (stereo not given in full), the composite z-score was 0.0997 in experiment [1]; 0.185 in [2]; -0.0945 in experiment [3]; 0.0767 in experiment [4]; -0.332 in experiment [5]; 0.211 in [6]. Further, the composite z-score was -0.359 in [7], 0.212 in experiment [9] and 0.347 in [10]. The z-score in experiment [8] is -0.0161 (inactive).

Consider `COCCOC(=O)N1C(=O)[C@@]2(c3cc(C#CCNC(N)=O)ccc31)[C@H](C(=O)NC[C@H](O)c1ccccc1)[C@H]1C(=O)O[C@H](c3ccccc3)[C@H](c3ccccc3)N1[C@@H]2c1ccc(OCCO)cc1`, for which the composite z-score in experiment [1] is 0.102; in [2] it was 0.249; in experiment [3] it was 0.0198; in experiment [4], 0.656; in experiment [5], 0.431; in [6], 0.634. Besides, the figures for the composite z-score in experiment [7], in experiment [9] and in experiment [10] were 0.877, 0.538 and -0.0994, respectively. The z-score in [8] is 0.769 (inactive).

Turning to `O=C1c2ccccc2[C@@]2(Cc3ccccc3N(Cc3ccccc3)C2=O)[C@H](c2ccc(CO)cc2)N1Cc1ccccc1`, the composite z-score in experiment [1] was 0.55; in experiment [2], -0.0642; in experiment [3] it was -0.078; in experiment [4], -0.221; in [5], -0.476; in [6], -0.605. The composite z-score was -0.564 in experiment [7], -0.351 in experiment [9] and -0.0645 in experiment [10]. Also, the z-score in experiment [8] is 0.161 (inactive).

As to `CCCCC(O)C1C=CC2C(=O)NC(=O)C2N1Nc1ccc(Cl)cc1Cl` (stereo not given), the composite z-score was 0.439 in [1]; -0.384 in experiment [2]; 0.0127 in [3]; 0.612 in experiment [4]; 0.866 in experiment [5]; 1.3 in experiment [6]. The figures for the composite z-score in [7], in [9] and in experiment [10] were 1.09, 0.691 and -0.27, respectively. Moreover, the z-score in [8] was 0.0812 (inactive).

With `CN1C=C(C(=O)OCCS(C)(=O)=O)C(C(=O)OCCS(C)(=O)=O)=CC(CCCO)=CC1c1ccc(CN2CCCC2)cc1` (stereo not given), the composite z-score in [1] stood at 0.316; in [2] it was 0.156; in experiment [3], 0.0126; in experiment [4], 1.11; in experiment [5], 1.25; in [6], 2.02. The composite z-score in [7] turned out to be 1.35; in [9], 1.65; in [10], 0.0053. Also, the z-score in experiment [8] is 0.226 (inactive).

On to `CCOC(=O)C1=CC[C@@H](c2ccccc2Cl)N(S(=O)(=O)c2ccc(C)cc2)[C@H]1c1cccc(OC)c1`, for which the composite z-score was -0.329 in experiment [1]; 0.0632 in experiment [2]; -0.0276 in [3]; 0.317 in experiment [4]; 0.408 in experiment [5]; 0.0948 in [6]. Moreover, the composite z-score in [7] is 0.971; in experiment [9], 0.289; in experiment [10] it was 0.0139. For the same compound, the z-score in [8] is -0.38 (inactive).

On to `C=CC(CO)NC(=O)OCC1c2ccccc2-c2ccccc21` (stereo not given), for which the composite z-score was -0.165 in experiment [1]; 0.96 in experiment [2]; -0.178 in [3]; 0.282 in [4]; 0.342 in [5]; 0.147 in [6]. Besides, the composite z-score in experiment [7] is 0.256; in [9], 0.0613; in [10], -0.217. The z-score in experiment [8] was -0.113 (inactive).

With `C=CCOC(=O)[C@H]1[C@@H]2C(=O)O[C@@H](c3ccccc3)[C@@H](c3ccccc3)N2[C@@H](c2ccc(OCCOC(=O)[C@H]3C[C@H]4C(=O)NCC(=O)N4[C@H]3c3ccc(O)cc3)cc2)[C@]12C(=O)Nc1ccc(I)cc12`, the composite z-score in experiment [1] is -0.309; in experiment [2] it was 1.03; in [3] it was -0.0867; in experiment [4], 0.202; in [5], 0.636; in [6] it was 0.346. Besides, the composite z-score was determined as 0.869 in [7], 0.392 in experiment [9] and 0.064 in experiment [10]. Also, the z-score in [8] was -1.35 (inactive).

On to `COc1cccc(C[C@H]2C[C@@H](CO[Si](C(C)C)(C(C)C)C(C)C)N3C(=O)[C@@]4(C(C)=O)O[C@@]23[C@@H]2C(=O)N(C)C(=O)[C@@H]24)c1`, for which the composite z-score in [1] was -0.43; in [2], 0.199; in [3], -0.0697; in [4], 0.933; in experiment [5] it was 1.16; in [6] it was 1.01. Besides, the composite z-score came to 0.93 in experiment [7], 0.307 in experiment [9] and 0.113 in experiment [10]. Besides, the z-score in experiment [8] is -1.14 (inactive).

For the compound `C=C(COC)/C(=C/C[C@H](OC(=O)c1ccncc1)c1ccc(OCCO)cc1)c1cc(C(=O)OC)ccc1OC`, the composite z-score in [1] was -0.139; in experiment [2], -0.0024; in experiment [3], 0.0436; in [4], 1.08; in experiment [5] it was 0.0841; in [6] it was 0.358. Further, the composite z-score in [7] worked out at 1.03; in [9] it was 1.42; in [10] it was 0.113. In experiment [8], the z-score is -0.992 (inactive).
